High-throughput results: PubChem, National Center for Advancing Translational Sciences (NCATS)
Lamin A splicing – qHTS Assay for Modulators of Lamin A Splicing; 200,000 compounds, 0.01% hits; HeLa LMNA splicing GFP/RFP minigene ratio, 48 h; AID 1487, 2009; Potency, µM (titrated, usually from 46.1 µM), inactives show at the highest dose ratio change, negative = inhibition, hits mostly inhibitors; active = well fitted inhibition curve with a large enough effect in the signal ratio, with a control signal flat, not every such curve was filed as active; inconclusive = small, poorly fitted or top-dose-only effect, or effect the other way, or a change in a side signal; the % refers to the signal ratio; also: potency is read from the fitted curve at half-maximal effect
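S3 HeLa stable clones carrying a lamin A-EGFP splicing minigene plus DsRed2 were seeded at 600 cells/well in Opti-MEM with 2% FBS, pin-dosed and incubated 48 h at 37°C. Acumen cytometry (488 nm) gave the GFP/RFP total-intensity ratio.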
12-hLO inh – qHTS Assay for Inhibitors of 12-hLO (12-human lipoxygenase). purified 12-hLO, xylenol orange hydroperoxide absorbance. 150,000 compounds, 0.12% hits. Polyunsaturated fatty acid lipoxygenase ALOX12 (Homo sapiens), P18054. Potency, µM (highest dose often 57.1 µM), without a hit: at the top dose activity change, negative = inhibition, most hits filed as inhibitors; active = well fitted inhibition curve with a large enough effect; inconclusive = small, poorly fitted or top-dose-only effect; also: potency is read from the fitted curve at half-maximal effect; nearly all actives have a fitted effect of over 55% in size
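Hydroperoxide formation by human 12-lipoxygenase from 40 uM arachidonic acid was followed colorimetrically via ferric-xylenol orange complex, using the 573/405 nm absorbance ratio. Enzyme concentration was 150 nM, with 30 min reaction at room temperature.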
ALDH1A1 inh – qHTS Assay for Inhibitors of Aldehyde Dehydrogenase 1 (ALDH1A1). AID 1030, 2008. Potency, µM (highest dose often 75.3 µM), without a hit: at the highest dose activity, negative = inhibition, hits mostly inhibitors. Aldehyde dehydrogenase 1A1 (Homo sapiens), P00352. 220,000 compounds, 7.3% hits. Purified ALDH1A1, NADH fluorescence, propionaldehyde substrate;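 also: potency is read from the fitted curve at half-maximal effect; plate controls were no enzyme wells and a reference inhibitor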
HPGD inh – qHTS Assay for Inhibitors of HPGD (15-Hydroxyprostaglandin Dehydrogenase). 15-hydroxyprostaglandin dehydrogenase [NAD(+)] (Homo sapiens), P15428. purified HPGD, NADH fluorescence kinetic, PGE2 substrate. Potency, µM, without a hit: top-dose activity change, negative = inhibition, most hits filed as inhibitors. 150,000 compounds, 4.3% hits. AID 894, 2007; also: potency is read from the fitted curve at half-maximal effect
Target sequence (P15428 whole entry, looked up): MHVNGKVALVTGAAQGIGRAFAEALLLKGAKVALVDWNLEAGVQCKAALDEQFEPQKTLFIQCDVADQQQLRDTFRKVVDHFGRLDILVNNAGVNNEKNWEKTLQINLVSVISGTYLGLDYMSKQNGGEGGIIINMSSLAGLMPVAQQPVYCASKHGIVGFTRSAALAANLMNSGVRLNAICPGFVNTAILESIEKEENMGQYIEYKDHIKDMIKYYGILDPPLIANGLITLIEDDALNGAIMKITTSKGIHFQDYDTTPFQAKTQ
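NADH formation kinetics: reaction with 30 uM PGE2 and 1 mM NAD+ (final), 20 nM enzyme, Tris-HCl pH 8 with Tween 20, after 15 min compound preincubation at room temperature. Fluorescence change, last versus first of five reads.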
PNC inhibitor – High Content Assay for Compounds that inhibit the Assembly of the Perinucleolar Compartment; PC3M PTB-GFP, PNC prevalence imaging, 16 h; hits give low values; activity change (PNC), negative = inhibition, % at 10 µM; 140,000 compounds, 3.1% hits; AID 2417, 2010;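 active = readout at or below -70, meaning at least 70% loss of cells showing the perinucleolar compartment, a nuclear body marking cancer cells; inconclusive = readout between -30 and a set limit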;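 also: plate controls were DMSO wells for no effect and camptothecin positive control wells for full effect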
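Read-out is percentage of cells bearing a perinucleolar compartment, from automated 20x imaging of fixed, Hoechst-stained PC3M PTB-GFP cells. Cells were seeded 4 h, then exposed 16 h to compound (23 nl of library stock) in duplicate plates.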
* = called active by the depositor; [ ] = another dose, or the depositor's remark. This is a sample that favours compounds with a hit; in the whole collection about 10% have one here. Unless noted, calls follow the shape of the dose curve; as a rule, active = well fitted inhibition curve with a large enough effect (not every such curve was filed as active); inconclusive = small, poorly fitted or top-dose-only effect, or another doubt; inactive = no such curve, though single readings can be large or run the other way. Unless noted, % is scaled to controls: 0 for no effect and ±100 for the full control effect.

What do the screens show for `O=c1c2ccccc2nc(SCc2nc3ccccc3s2)n1Cc1ccco1`?
Lamin A splicing: inconclusive; 12-hLO inh: -4%; ALDH1A1 inh: -5%; HPGD inh: -15%; PNC inhibitor: -85*

Results for CC(=O)OC[C@@H]1O[C@H](CCO/N=C(\C)CCN2CCCc3nc(C)c(C)cc32)C=C[C@@H]1OC(C)=O ?
ALDH1A1 inh: -20%[13.5 µM]

Results for O=C(NCC(c1cccnc1)N1CCN(c2ccccc2F)CC1)c1ccc(F)cc1 (configuration not stated) ?
Lamin A splicing: 20%[46 µM]

How did CCc1cccc(C)c1NC(=O)Cn1ccn(-c2cccc(OC)c2)c(=O)c1=O do in these assays?
Lamin A splicing: 24%[46 µM]

Results for Cc1ccc(O)c(C(=O)c2cc(C#N)c(=O)n(-c3nccs3)c2)c1 ?
ALDH1A1 inh: 8.9µM*

What do the screens show for `Cc1ccc(-c2nc3sc(CCNC(=O)c4ccc(F)c(F)c4)c(C)n3n2)cc1`?
Lamin A splicing: 3%[46 µM]

What do the screens show for `CCN(c1ccccc1)c1nc(=O)c2cccnc2s1`?
Lamin A splicing: 10%[46 µM]; ALDH1A1 inh: 20µM*

Results for CCOC(=O)/C(=N\Nc1ccccc1)S(=O)(=O)c1ccccc1 ?
Lamin A splicing: inconclusive; 12-hLO inh: -3%; ALDH1A1 inh: 16µM*; HPGD inh: 14µM*; PNC inhibitor: inconclusive

What do the screens show for `CCOc1ccc(Cn2c3ccc(OC)cc3c3nc4ccccc4nc32)cc1`?
Lamin A splicing: 12%; 12-hLO inh: -1%; ALDH1A1 inh: 5%; HPGD inh: -15%; PNC inhibitor: -89*

How did c1cc2c(cc1C1=NNC(=NC3CC3)SC1)OCCO2 do in these assays?
Lamin A splicing: inconclusive; ALDH1A1 inh: 10µM*

Results for OC1(c2ccccc2F)CCN(Cc2nnnn2Cc2ccc(F)cc2)CC1 ?
Lamin A splicing: 20%[46 µM]; ALDH1A1 inh: 0%

What do the screens show for `COc1ccc2c(c1OC)C(=O)OC2CC(=O)c1ccc(O)cc1` (configuration not stated)?
Lamin A splicing: 4%; 12-hLO inh: -10%; ALDH1A1 inh: 28µM*; HPGD inh: 25µM*; PNC inhibitor: inconclusive

How did Cc1ccccc1NC(=O)C(=O)N/N=C/c1cccc(Br)c1 do in these assays?
Lamin A splicing: 4%; 12-hLO inh: 4%; ALDH1A1 inh: 17%; HPGD inh: -4%; PNC inhibitor: -114*

How did Cc1ccc(NNC(=O)C(=O)N2CCCCC2)cc1 do in these assays?
Lamin A splicing: inconclusive; 12-hLO inh: 1%; ALDH1A1 inh: -3%; HPGD inh: -2%; PNC inhibitor: -90*

What do the screens show for `OCCCN=C1CCCCC1`?
12-hLO inh: -4%[11.4 µM]; ALDH1A1 inh: -8%[13.5 µM]; HPGD inh: -5%

How did CCOc1ccccc1-n1nnnc1SCc1nc2ccccc2s1 do in these assays?
Lamin A splicing: 9%; 12-hLO inh: -5%; ALDH1A1 inh: 10µM*; HPGD inh: -13%; PNC inhibitor: 27

Results for O=c1[nH]c(/C=C/c2cccc3ccccc23)nc2ccccc12 ?
Lamin A splicing: inconclusive; ALDH1A1 inh: -7%

Results for CC1CCN(C(=O)COc2cccc3c2CCN(Cc2ccccc2)C3=O)CC1 ?
ALDH1A1 inh: 28µM*

How did Cc1ccc(C2OC(=O)c3ccccc32)cc1 (configuration not stated) do in these assays?
Lamin A splicing: 2%; 12-hLO inh: 7%; ALDH1A1 inh: -9%; HPGD inh: -10%; PNC inhibitor: 20

Results for CC1(C(O)(C#CC[N+]2(C)CCCCC2)c2ccccc2)CCCC1 (configuration not stated) ?
Lamin A splicing: 11%[46 µM]; ALDH1A1 inh: -6%

What do the screens show for `COc1cc2c(cc1OC)n(CC(=O)c1cc(C)ccc1C)c(=O)n1nc(CCn3nc(C)cc3C)nc21`?
Lamin A splicing: 1%[46 µM]

What do the screens show for `Cc1cc(C)c(S(=O)(=O)NCC(c2ccc(N(C)C)cc2)N2CCOCC2)c(C)c1` (configuration not stated)?
Lamin A splicing: -3%[46 µM]

What do the screens show for `Cc1ccc(NC(=O)CN2C(=O)/C(=C3\SC(=S)N(C4CCS(=O)(=O)C4)C3=O)c3ccccc32)cc1` (configuration not stated)?
Lamin A splicing: -6%; 12-hLO inh: -1%; ALDH1A1 inh: 1.4µM*; HPGD inh: -7%; PNC inhibitor: 45

Results for COc1cccc(CN(C)C(=O)c2ccc3nccnc3c2)c1 ?
Lamin A splicing: 9%; 12-hLO inh: 3%; ALDH1A1 inh: 2%; HPGD inh: 28µM*; PNC inhibitor: 23

Results for Cc1ccc(C(=O)NCc2ccc(Cl)c(Cl)c2)o1 ?
Lamin A splicing: inconclusive; 12-hLO inh: -2%; ALDH1A1 inh: 2%; HPGD inh: 13µM*; PNC inhibitor: 18

Results for CCCOc1ccc(N2C(=O)CC(NNC(=O)c3ccc(COc4ccccc4)o3)C2=O)cc1 (configuration not stated) ?
Lamin A splicing: -9%; 12-hLO inh: -4%; ALDH1A1 inh: inconclusive; HPGD inh: -15%; PNC inhibitor: -6

Results for COc1ccc(C(=O)N2c3ccc(F)cc3CCC2C)cc1OC (configuration not stated) ?
Lamin A splicing: -2%; 12-hLO inh: -2%; ALDH1A1 inh: -16%; HPGD inh: -12%; PNC inhibitor: 15

Results for CCCCC(CC)CNC(=O)Cc1ccc(-n2c(=O)[nH]c3ccccc3c2=O)cc1 (configuration not stated) ?
Lamin A splicing: 9%[46 µM]

How did COC(=O)COc1ccc(S(=O)(=O)Nc2ccc(C(N)=O)cc2)cc1Cl do in these assays?
Lamin A splicing: 2%; 12-hLO inh: -2%; ALDH1A1 inh: -3%; HPGD inh: -3%; PNC inhibitor: -92*

What do the screens show for `O=C(NCc1ccco1)c1ccc2c(c1)N(Cc1ccccc1)C(=O)CS2`?
Lamin A splicing: 16%; 12-hLO inh: -2%; ALDH1A1 inh: 0%; HPGD inh: -5%; PNC inhibitor: -10
